We go through 10 compounds from PubChem BioAssay (Tox21).

Values joined by “and” are separate entries in the source; they are usually repeats but may differ in a detail not shown here. Equal entries are not always repeated. Some structures have more than one record in an assay (separate samples or runs), and their calls can disagree. Active and inactive are the calls of the source. Unless noted, the call rests on the fitted dose curve; in most records, active means well fitted curve in the direction sought with a large enough effect in the repeat runs; inconclusive means weak or mixed curves; inactive means no such curve, though single readings can be large; an effect the other way counts as inactive or inconclusive.

Experiment [1] can be described thus: qHTS assay to identify small molecule antagonists of the glucocorticoid receptor (GR) signaling pathway - cell viability counter screen (AID 720693). Further: nearly all actives have a fitted effect of over 55% in size. Further: potency means the concentration at half of the fitted maximal effect. Background: qHTS replaces the single test concentration by a dilution series.
Experiment [2] is described as follows: qHTS assay for identifying genotoxic compounds that show differential cytotoxicity against isogenic chicken DT40 cell lines with known DNA damage response pathways - wild type cell line (AID 743012). Further: nearly all actives have a fitted effect of over 60% in size. Further: potency means the concentration at half of the fitted maximal effect. In short, it runs like this:
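300 wt DT40 cells/well; cpd (DMSO) pintool-transferred after ~0.5 h at 37 C/5% CO2; 40 h incubation; CellTiter-Glo added, 30 min RT; luminescence read.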

The nature of experiment [3]: qHTS assay for identifying genotoxic compounds that show differential cytotoxicity against isogenic chicken DT40 cell lines with known DNA damage response pathways - Rev3 mutant cell line (AID 743014). Further: nearly all actives have a fitted effect of over 55% in size. Further: potency means the concentration at half of the fitted maximal effect.
A short description of experiment [4]: qHTS assay for identifying genotoxic compounds that show differential cytotoxicity against isogenic chicken DT40 cell lines with known DNA damage response pathways - Rad54/Ku70 mutant cell line (AID 743015). Further: nearly all actives have a fitted effect of over 60% in size. Further: potency means the concentration at half of the fitted maximal effect.
A short description of experiment [5]: qHTS assay to identify small molecule antagonists of the androgen receptor (AR) signaling pathway using the MDA cell line - cell viability counter screen (AID 743041; further: nearly all actives have a fitted effect of over 45% in size). In short, it runs like this:
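Viability read by CellTiter-Fluor fluorescence in the same wells as the antagonist screen, added after 15.5 h of a 16 h, 37C exposure. Human breast carcinoma MDA-kb2 AR-luc cells, compounds co-dosed with agonist R1881.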

The nature of experiment [6]: qHTS assay to identify small molecule antagonists of the thyroid receptor (TR) signaling pathway - cell viability counter screen (AID 743064). Further: nearly all actives have a fitted effect of over 50% in size. Further: potency means the concentration at half of the fitted maximal effect. In a few lines: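 Plate GH3.TRE-Luc cells; incubate 4 h at 37 °C; add compound, then T3 to 1 nM final; incubate 23.5 h; add CellTiter-Fluor; incubate 30 min at 37 °C, 5% CO2; read fluorescence.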
Experiment [7] can be described thus: qHTS assay to identify small molecule antagonists of the thyroid receptor (TR) signaling pathway (AID 743065). Further: nearly all actives have a fitted effect of over 55% in size. Further: potency means the concentration at half of the fitted maximal effect. In a few lines:
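Antagonism measured as loss of luciferase signal in GH3 cells stably carrying a TRE-luciferase reporter, co-treated with compound and T3 (1 nM final) for 23.5 h at 37 C. Viability was read in the same well by CellTiter-Fluor.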

For experiment [8], the system named is thyroid hormone receptor (rat, GH3 cells). Description: qHTS assay to identify small molecule agonists of the thyroid receptor (TR) signaling pathway (AID 743066; calls by dose curve).
For experiment [9], the target named is Estrogen receptor (Homo sapiens) (UniProt P03372). Description: qHTS assay to identify small molecule antagonists of the estrogen receptor alpha (ER-alpha) signaling pathway (AID 743069; active means well fitted curve in the direction sought with a large enough effect in the signal ratio in the repeat runs, not every such curve was filed as active; inconclusive means weak or mixed curves, or effect the other way; inactive means no such curve, though single readings can be large or run the other way; the % refers to the signal ratio; further: potency means the concentration at half of the fitted maximal effect). In a few lines: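 Antagonist mode: compounds in DMSO were co-added with 17beta-estradiol to ER-alpha-bla HEK293 cells (2% charcoal-stripped serum) and left 18 h at 37C. Reporter inhibition was measured as FRET fluorescence after 2 h LiveBLAzer substrate at room temperature.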
Chain of Estrogen receptor (Homo sapiens) (P03372 whole entry, looked up): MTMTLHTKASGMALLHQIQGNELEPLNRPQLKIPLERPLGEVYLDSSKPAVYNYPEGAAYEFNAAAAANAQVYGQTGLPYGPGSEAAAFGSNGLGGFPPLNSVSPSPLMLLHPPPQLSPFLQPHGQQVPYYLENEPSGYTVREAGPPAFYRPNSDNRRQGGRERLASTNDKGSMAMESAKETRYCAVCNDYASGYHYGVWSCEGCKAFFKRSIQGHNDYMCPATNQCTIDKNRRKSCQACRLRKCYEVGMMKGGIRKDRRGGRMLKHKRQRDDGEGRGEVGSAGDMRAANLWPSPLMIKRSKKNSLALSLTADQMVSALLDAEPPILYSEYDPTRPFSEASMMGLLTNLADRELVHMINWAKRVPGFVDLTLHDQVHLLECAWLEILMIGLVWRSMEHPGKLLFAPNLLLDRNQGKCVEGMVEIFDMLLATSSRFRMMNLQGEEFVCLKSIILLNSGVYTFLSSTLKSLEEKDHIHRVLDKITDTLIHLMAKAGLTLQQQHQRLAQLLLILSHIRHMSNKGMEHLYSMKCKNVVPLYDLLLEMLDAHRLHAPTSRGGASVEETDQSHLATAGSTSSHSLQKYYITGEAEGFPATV

The nature of experiment [10]: qHTS assay to identify small molecule antagonists of the estrogen receptor alpha (ER-alpha) signaling pathway - cell viability counter screen (AID 743074; calls by dose curve;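 further: HEK293 cells carrying ER-alpha-UAS-bla reporter stimulated with 17beta-estradiol; nearly all actives have a fitted effect of over 45% in size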).
The target of experiment [11] is Estrogen receptor (Homo sapiens) (UniProt P03372). Description: qHTS assay to identify small molecule agonists of the estrogen receptor alpha (ER-alpha) signaling pathway (AID 743075; calls by dose curve;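 further: HEK293 GripTite cells with ER-alpha and UAS-driven beta-lactamase reporter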).
Experiment [12] can be described thus: qHTS assay to identify small molecule antagonists of the estrogen receptor alpha (ER-alpha) signaling pathway using the BG1 cell line (AID 743080; calls by dose curve;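 further: BG1 cells stimulated with 17beta-estradiol alongside compound; nearly all actives have a fitted effect of over 25% in size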; further: potency means the concentration at half of the fitted maximal effect). In a few lines:
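Quantitative HTS on the Tox21 10K library: BG1 cells with endogenous ER-alpha and ERE-luciferase reporter, 17beta-estradiol stimulation, 21.5 h compound exposure, luminescence endpoint with parallel fluorescence cytotoxicity counter-read.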

Experiment [13] is described as follows: qHTS assay to identify small molecule antagonists of the estrogen receptor alpha (ER-alpha) signaling pathway using the BG1 cell line - cell viability counter screen (AID 743081).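 Further: compound given together with 17beta-estradiol as the ER stimulus; series mostly up to about 70 µM; nearly all actives have a fitted effect of over 45% in size.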
Experiment [14] has as its target Aromatase (Homo sapiens) (UniProt P11511). Description: qHTS assay to identify aromatase inhibitors (AID 743083). Further: nearly all actives have a fitted effect of over 55% in size. Further: potency means the concentration at half of the fitted maximal effect.
For experiment [15], the target named is Estrogen receptor (Homo sapiens) (UniProt P03372). Nature of the experiment: qHTS assay to identify small molecule agonists of the estrogen receptor alpha (ER-alpha) signaling pathway using the BG1 cell line (AID 743079). Further: nearly all actives have a fitted effect of over 20% in size.
A short description of experiment [16]: qHTS assay to identify small molecule antagonists of the androgen receptor (AR) signaling pathway - cell viability counter screen (AID 743033; further: nearly all actives have a fitted effect of over 45% in size; further: potency means the concentration at half of the fitted maximal effect).
In experiment [17] the target is Androgen receptor (Homo sapiens) (UniProt P10275). Description: qHTS assay to identify small molecule antagonists of the androgen receptor (AR) signaling pathway (AID 743035; active means well fitted inhibition curve with a large enough effect in the signal ratio in the repeat runs, not every such curve was filed as active; inconclusive means weak or mixed curves, or effect the other way; inactive means no such curve, though single readings can be large or run the other way; the % refers to the signal ratio). In a few lines:
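In this cell-based reporter screen, compounds were tested in concentration series against R1881-activated HEK293 cells expressing beta-lactamase under UAS control; after 16 h at 37C, FRET substrate was added and fluorescence read 2 h later.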

The target is the same in experiment [18]. Description: qHTS assay to identify small molecule agonists of the androgen receptor (AR) signaling pathway (AID 743036; active means well fitted activation curve with a large enough effect in the signal ratio in the repeat runs, with a control signal flat, not every such curve was filed as active; inconclusive means weak or mixed curves, or effect the other way; inactive means no such curve, though single readings can be large or run the other way; the % refers to the signal ratio). In a few lines:
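Reporter line: GeneBLAzer AR-UAS-bla-GripTite (HEK293). Steps: plate cells, 4 h rest, add compounds, 16 h at 37C, add LiveBLAzer B/G substrate, 2 h at RT, read fluorescence.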

Experiment [19] shares this target. Description: qHTS assay to identify small molecule agonists of the androgen receptor (AR) signaling pathway using the MDA cell line (AID 743040; further: nearly all actives have a fitted effect of over 20% in size). In short, it runs like this: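 Luciferase agonist assay: 16 h compound exposure at 37C without CO2 in MDA-kb2 AR-luc cells, whose MMTV promoter responds to both AR and GR. Luminescence measured after 30 min room-temperature incubation with ONE-Glo.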

For experiment [20] the target is unchanged. Nature of the experiment: qHTS assay to identify small molecule antagonists of the androgen receptor (AR) signaling pathway using the MDA cell line (AID 743042; further: nearly all actives have a fitted effect of over 55% in size). In short, it runs like this: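 Antagonist mode: compounds plus R1881 agonist added to MDA-kb2 AR-luc cells, incubated 16 h at 37C. Luciferase reporter luminescence quantified, with multiplexed CellTiter-Fluor readout for cell viability.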

Chain of Androgen receptor (Homo sapiens) (P10275 whole entry, looked up): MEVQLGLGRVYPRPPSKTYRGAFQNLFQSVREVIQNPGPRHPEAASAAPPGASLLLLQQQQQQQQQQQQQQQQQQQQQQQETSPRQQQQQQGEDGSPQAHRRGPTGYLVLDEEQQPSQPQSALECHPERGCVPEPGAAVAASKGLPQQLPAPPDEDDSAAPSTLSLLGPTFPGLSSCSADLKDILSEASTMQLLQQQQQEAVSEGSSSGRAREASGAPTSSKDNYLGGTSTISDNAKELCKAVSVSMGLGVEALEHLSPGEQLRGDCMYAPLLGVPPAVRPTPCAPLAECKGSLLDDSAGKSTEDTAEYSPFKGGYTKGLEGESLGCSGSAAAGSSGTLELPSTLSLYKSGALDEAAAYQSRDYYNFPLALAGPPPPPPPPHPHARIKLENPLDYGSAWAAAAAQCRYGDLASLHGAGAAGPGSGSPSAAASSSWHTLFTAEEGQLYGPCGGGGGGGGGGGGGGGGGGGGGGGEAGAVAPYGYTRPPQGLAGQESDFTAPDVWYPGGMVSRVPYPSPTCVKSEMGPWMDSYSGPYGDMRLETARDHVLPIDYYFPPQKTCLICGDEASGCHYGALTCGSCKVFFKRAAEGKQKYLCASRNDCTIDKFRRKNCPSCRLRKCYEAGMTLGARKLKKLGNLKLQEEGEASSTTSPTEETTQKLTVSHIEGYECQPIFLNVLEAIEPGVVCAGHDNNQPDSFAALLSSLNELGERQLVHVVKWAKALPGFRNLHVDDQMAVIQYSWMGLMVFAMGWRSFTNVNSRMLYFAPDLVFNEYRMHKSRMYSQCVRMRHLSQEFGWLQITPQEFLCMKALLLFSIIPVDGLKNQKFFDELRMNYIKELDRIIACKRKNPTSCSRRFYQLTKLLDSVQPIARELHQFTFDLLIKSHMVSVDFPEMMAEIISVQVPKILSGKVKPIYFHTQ
Chain of Aromatase (Homo sapiens) (P11511 whole entry, looked up): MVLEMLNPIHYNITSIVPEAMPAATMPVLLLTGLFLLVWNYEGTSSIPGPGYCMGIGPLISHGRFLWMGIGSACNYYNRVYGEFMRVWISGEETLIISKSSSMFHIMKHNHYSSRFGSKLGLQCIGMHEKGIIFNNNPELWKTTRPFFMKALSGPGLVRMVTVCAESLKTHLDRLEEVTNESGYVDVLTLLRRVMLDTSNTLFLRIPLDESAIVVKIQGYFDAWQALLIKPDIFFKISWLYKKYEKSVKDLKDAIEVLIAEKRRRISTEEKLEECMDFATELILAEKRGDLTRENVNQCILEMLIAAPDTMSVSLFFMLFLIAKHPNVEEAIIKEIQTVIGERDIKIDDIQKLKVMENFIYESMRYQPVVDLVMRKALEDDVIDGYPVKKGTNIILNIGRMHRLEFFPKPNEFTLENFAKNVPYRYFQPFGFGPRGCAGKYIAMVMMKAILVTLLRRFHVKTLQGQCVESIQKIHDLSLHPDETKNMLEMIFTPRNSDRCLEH

Take `Clc1cc(Cl)c(Cl)c(Cl)c1`: the Potency result in experiment [1], in experiment [2], in [3], in [4], in experiment [5] and in experiment [6] was “inactive” each time. Further, the Potency entry in experiment [7], in [8], in experiment [9], in [10], in experiment [11] and in experiment [12] was “inactive” in each case. Further, the Potency result in [13] and in experiment [14] was “inactive” throughout.

Consider `CCOc1ccc(C(C)(C)COCc2cccc(Oc3ccccc3)c2)cc1`, for which the Potency entry in experiment [1], in experiment [2], in experiment [3], in [4], in experiment [5] and in [6] was “inactive” in each case. Further, the Potency entry in experiment [7], in [8], in [9], in [10], in experiment [11] and in experiment [15] was “inactive” each time. The Potency entry in [12], in experiment [13] and in [14] was “inactive” in each case.

With `ClC=C(Cl)Cl`, the Potency result in experiment [1], in experiment [2], in experiment [3], in [4], in experiment [16] and in [6] was “inactive” throughout. Also, the Potency result in experiment [8], in experiment [9], in experiment [10], in [11], in [15] and in experiment [12] was “inactive” in each case. In addition, the Potency entry in [13] and in experiment [14] was “inactive” throughout.

Take `[CH3][Sn]([CH3])([Cl])[Cl]`: the Potency entry in experiment [1], in [16], in experiment [8], in experiment [10], in [13] and in experiment [14] was “inactive” in each case. For the same compound, the Potency in [2] is 54.5 µM (active); in [3], 62.1 µM (active) and 27.3 µM (active); in [4], 48.6 µM (active); in experiment [6], 55.4 µM (active) and inactive; in [7], 55.4 µM (active) and 68.6 µM (active).

In the case of `CC(C)(Cl)[N+](=O)[O-]`, the Potency entry in experiment [1], in experiment [2], in [3], in [4], in experiment [16] and in experiment [7] was “inactive” throughout. Further, the Potency entry in experiment [8], in [10], in [13] and in experiment [14] was “inactive” in each case.

For the compound `CC/C(=N\OC/C=C/Cl)C1=C(O)CC(C2CCOCC2)CC1=O` (stereo not given), the Potency result in experiment [1], in experiment [2], in experiment [3], in experiment [4], in [16] and in experiment [6] was “inactive” each time. Also, the Potency result in experiment [7], in experiment [8], in experiment [10], in [13] and in experiment [14] was “inactive” each time.

Consider `CCC(C)(NC(=O)c1cc(Cl)c(C)c(Cl)c1)C(=O)CCl` (stereo not given), for which the Potency in [1] is 43.9 µM (active); in [2] it was 6.9 µM (active); in experiment [3], 12.3 µM (active); in [4] it was 9.75 µM (active); in experiment [16], 24.7 µM (active); in experiment [6] it was 15.4 µM (active). The Potency in experiment [7] was 8.69 µM (active); in [9], 62 µM [inconclusive] (active); in experiment [14], 61.5 µM (active). In addition, the Potency entry in experiment [13] is “inactive”.

Turning to `c1ccc(C2CC2)c(OCC2=NCCN2)c1`, the Potency entry in [1], in [2], in [4], in experiment [16], in experiment [17] and in experiment [19] was “inactive” each time. In addition, the Potency result in experiment [5], in [20], in experiment [6], in experiment [7], in [8] and in experiment [9] was “inactive” in each case. For the same compound, the Potency entry in experiment [10], in experiment [11], in experiment [15], in [12] and in experiment [14] was “inactive” in each case. In addition, in experiment [18], the compound was classed as inactive.

In the case of `CC(Cl)Cl`, the Potency entry in experiment [1], in experiment [2], in [3], in experiment [4], in experiment [5] and in [8] was “inactive” throughout. The Potency result in experiment [9], in experiment [10], in [11], in [12], in [13] and in experiment [14] was “inactive” in each case.

On to `O=C(Nc1ccccc1)Nc1cnns1`, for which the Potency result in [1], in experiment [8], in experiment [10], in experiment [11] and in experiment [13] was “inactive” throughout. Further, the Potency in experiment [2] is 54.4 µM (active); in [3], 54.4 µM (active); in [4], 30.6 µM (active); in [7] it was 61.1 µM (active); in experiment [12], 68.5 µM (active).
